Reference: the supplement of paper PMC10849652
The full data set covers some 8,800 targets. This sample favours those with a hit. About 0.5% of all pairs of compound and target were hits.

Key:
Test in all cases: log2 fold change, soluble protein after heating vs DMSO (PISA); higher = thermal stabilisation; K562 lysate, 10 uM; active = over 0.2 and 3.5 SD of the protein, either way, in both replicates (recomputed)
[1] = compound: C1=CC=C(C=C1)[C@H](COC2=CC3=C(C=C2)NC(=O)N3)NC(=O)C4=CC=CN(C4=O)CC5=CC(=C(C=C5)F)F
Outline: (§1)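 A 30 min treatment with 10 μM compound was applied to crude K562 extract at 1 mg/mL protein in PBS pH 7.4 with 1 mM MgCl2. Heating for 3 min spanned 48°C-58°C, after which aliquots were pooled, adjusted to 0.5% NP-40 at 4°C and spun at 21,000xg for 90 min. TMTpro 16plex LC-MS/MS of the supernatant, with channel sums equalised, gave values recorded as log-two fold change in thermal stability against solvent controls, from duplicates.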

[2] = compound: CC1=C(SC2=C1C(=N[C@H](C3=NN=C(N32)C)CC(=O)N)C4=CC=C(C=C4)Cl)C
Outline: as §1

[3] = compound: CC1=C2C(=CC=C1)N=C(N(C2=O)C3=CC=CC=C3C)CN4C=NC5=C(N=CN=C54)N
Outline: as §1

[4] = compound: Cc1sc2c(c1C)C(c1ccc(Cl)cc1)=N[C@@H](CC(=O)OC(C)(C)C)c1nnc(C)n1-2
Outline: as §1

[5] = compound: c1ccc([C@@H]2C[C@H]2NC2CCNCC2)cc1
Outline: as §1

Measured: log2 fold change

LTN1 isoform 3 (UniProt O94822)
inactive: [1] -0.059 | [2] 0 | [3] 0.027 | [4] -0.025 | [5] 0.04

MRPL19 (UniProt P49406)
inactive: [1] 0.017 | [2] -0.064 | [3] 0.011 | [4] -0.065 | [5] 0.019

MCMBP (UniProt Q9BTE3)
Chain of UniProt Q9BTE3 (Q9BTE3 whole entry, looked up): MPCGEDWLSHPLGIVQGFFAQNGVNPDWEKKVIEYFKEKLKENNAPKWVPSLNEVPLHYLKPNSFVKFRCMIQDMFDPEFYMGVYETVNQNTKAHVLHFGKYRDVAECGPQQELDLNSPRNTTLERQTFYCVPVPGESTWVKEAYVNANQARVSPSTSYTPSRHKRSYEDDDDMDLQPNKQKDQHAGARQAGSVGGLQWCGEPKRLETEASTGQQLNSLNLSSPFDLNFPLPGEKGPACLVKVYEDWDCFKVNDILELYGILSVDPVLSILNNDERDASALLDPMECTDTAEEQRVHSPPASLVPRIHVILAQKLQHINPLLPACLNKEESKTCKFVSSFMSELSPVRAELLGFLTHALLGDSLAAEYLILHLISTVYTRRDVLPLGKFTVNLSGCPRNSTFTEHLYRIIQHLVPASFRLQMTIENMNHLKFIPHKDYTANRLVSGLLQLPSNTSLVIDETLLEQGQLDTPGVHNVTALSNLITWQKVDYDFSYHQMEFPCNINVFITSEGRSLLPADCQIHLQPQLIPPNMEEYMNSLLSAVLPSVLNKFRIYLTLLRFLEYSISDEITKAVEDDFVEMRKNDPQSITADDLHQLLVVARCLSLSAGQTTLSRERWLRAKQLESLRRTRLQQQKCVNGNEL
inactive: [1] -0.016 | [2] 0.035 | [3] 0.019 | [4] -0.013 | [5] 0.057

KLHL12 isoform 2 (UniProt Q53G59)
Chain of UniProt Q53G59 (Q53G59 whole entry, looked up): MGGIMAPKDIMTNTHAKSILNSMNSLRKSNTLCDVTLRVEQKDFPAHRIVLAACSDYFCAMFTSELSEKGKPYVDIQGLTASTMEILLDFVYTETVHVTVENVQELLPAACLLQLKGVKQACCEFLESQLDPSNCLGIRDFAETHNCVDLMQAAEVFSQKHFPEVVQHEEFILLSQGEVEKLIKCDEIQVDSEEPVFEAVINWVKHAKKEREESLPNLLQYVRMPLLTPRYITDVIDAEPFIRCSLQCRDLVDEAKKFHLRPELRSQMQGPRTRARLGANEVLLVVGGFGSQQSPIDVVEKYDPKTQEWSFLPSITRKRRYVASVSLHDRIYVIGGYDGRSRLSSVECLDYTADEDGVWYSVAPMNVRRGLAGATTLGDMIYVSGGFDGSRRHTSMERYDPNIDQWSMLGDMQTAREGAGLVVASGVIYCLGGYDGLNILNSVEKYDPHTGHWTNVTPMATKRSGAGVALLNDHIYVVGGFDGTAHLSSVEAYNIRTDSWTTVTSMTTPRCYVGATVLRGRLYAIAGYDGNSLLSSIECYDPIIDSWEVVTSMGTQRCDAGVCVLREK
inactive: [1] 0.152 | [2] -0.049 | [3] -0.013 | [4] 0.161

LYRM4 (UniProt Q9HD34)
Chain of UniProt Q9HD34 (Q9HD34 whole entry, looked up): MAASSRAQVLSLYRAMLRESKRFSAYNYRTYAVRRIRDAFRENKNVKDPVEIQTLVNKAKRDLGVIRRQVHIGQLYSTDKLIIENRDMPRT
inactive: [1] -0.03 | [2] 0.074 | [3] 0.077 | [4] 0.006 | [5] 0.004

KNL1 (UniProt Q8NG31)
Chain of UniProt Q8NG31 (Q8NG31 whole entry, looked up): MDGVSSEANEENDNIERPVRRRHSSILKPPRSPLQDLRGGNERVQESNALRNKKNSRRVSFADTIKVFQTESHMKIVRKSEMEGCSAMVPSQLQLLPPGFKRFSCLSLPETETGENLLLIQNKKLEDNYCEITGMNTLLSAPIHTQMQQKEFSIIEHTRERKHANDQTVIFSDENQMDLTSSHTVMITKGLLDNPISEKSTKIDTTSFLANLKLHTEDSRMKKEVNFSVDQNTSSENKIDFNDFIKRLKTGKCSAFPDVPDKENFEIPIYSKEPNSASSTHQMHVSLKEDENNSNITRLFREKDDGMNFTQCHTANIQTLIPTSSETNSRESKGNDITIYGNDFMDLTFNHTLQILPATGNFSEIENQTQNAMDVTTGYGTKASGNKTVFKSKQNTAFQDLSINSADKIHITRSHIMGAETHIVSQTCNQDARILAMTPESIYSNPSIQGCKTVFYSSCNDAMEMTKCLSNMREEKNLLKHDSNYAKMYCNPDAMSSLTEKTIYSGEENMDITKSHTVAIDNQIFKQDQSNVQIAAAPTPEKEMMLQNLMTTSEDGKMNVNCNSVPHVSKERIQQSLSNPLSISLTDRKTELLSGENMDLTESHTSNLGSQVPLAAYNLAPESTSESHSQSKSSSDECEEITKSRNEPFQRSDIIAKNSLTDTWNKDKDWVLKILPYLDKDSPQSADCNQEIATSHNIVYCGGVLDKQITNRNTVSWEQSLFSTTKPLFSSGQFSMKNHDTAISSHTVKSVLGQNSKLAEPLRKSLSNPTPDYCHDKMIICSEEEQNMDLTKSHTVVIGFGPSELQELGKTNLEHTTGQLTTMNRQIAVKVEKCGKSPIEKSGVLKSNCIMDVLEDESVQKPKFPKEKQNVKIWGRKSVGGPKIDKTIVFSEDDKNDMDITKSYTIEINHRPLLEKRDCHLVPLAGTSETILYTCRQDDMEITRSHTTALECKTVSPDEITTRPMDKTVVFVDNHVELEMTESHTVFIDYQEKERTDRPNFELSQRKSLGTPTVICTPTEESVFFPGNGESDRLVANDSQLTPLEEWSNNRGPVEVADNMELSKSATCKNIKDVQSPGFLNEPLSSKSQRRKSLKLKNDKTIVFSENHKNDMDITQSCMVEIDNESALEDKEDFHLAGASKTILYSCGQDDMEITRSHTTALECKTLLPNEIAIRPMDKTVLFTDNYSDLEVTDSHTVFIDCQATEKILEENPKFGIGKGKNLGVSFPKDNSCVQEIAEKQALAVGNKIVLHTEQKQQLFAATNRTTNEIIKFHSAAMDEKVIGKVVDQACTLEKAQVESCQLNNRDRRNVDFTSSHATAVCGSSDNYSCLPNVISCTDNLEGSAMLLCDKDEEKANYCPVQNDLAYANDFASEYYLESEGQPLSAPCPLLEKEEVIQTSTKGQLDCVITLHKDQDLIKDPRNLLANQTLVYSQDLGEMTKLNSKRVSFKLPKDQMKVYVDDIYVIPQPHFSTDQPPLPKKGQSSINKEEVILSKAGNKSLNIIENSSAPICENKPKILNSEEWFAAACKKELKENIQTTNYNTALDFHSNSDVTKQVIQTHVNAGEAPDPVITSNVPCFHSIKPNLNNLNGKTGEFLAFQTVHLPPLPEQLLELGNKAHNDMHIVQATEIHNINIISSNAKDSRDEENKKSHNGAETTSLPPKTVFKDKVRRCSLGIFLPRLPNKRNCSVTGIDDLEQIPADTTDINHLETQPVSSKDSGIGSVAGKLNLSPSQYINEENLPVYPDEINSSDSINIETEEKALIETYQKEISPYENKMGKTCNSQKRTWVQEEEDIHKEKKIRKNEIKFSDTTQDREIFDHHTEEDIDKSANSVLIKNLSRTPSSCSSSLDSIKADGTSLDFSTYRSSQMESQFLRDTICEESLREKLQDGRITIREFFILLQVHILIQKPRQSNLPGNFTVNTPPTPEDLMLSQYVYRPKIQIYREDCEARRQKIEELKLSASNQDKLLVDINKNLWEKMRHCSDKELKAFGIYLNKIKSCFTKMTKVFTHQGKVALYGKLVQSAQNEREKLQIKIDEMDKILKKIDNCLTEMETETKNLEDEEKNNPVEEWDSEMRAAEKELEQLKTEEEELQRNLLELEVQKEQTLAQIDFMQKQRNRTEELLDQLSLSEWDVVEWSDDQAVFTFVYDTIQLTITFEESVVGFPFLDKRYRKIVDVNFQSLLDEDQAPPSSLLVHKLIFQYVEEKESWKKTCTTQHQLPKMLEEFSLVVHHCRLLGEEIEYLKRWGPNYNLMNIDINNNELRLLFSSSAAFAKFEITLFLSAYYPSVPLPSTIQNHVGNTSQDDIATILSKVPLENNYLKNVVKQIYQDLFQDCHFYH
inactive: [1] 0.009 | [2] 0.003 | [3] -0.004 | [4] -0.03 | [5] -0.001

LUZP1 (UniProt Q86V48)
inactive: [1] 0.039 | [2] -0.113 | [3] 0.032 | [4] 0.007 | [5] -0.056

MCMBP isoform 2 (UniProt Q9BTE3)
inactive: [1] 0.045 | [2] 0.02 | [3] 0.007 | [4] 0.018

KIF4A (UniProt O95239)
Chain of UniProt O95239 (O95239 whole entry, looked up): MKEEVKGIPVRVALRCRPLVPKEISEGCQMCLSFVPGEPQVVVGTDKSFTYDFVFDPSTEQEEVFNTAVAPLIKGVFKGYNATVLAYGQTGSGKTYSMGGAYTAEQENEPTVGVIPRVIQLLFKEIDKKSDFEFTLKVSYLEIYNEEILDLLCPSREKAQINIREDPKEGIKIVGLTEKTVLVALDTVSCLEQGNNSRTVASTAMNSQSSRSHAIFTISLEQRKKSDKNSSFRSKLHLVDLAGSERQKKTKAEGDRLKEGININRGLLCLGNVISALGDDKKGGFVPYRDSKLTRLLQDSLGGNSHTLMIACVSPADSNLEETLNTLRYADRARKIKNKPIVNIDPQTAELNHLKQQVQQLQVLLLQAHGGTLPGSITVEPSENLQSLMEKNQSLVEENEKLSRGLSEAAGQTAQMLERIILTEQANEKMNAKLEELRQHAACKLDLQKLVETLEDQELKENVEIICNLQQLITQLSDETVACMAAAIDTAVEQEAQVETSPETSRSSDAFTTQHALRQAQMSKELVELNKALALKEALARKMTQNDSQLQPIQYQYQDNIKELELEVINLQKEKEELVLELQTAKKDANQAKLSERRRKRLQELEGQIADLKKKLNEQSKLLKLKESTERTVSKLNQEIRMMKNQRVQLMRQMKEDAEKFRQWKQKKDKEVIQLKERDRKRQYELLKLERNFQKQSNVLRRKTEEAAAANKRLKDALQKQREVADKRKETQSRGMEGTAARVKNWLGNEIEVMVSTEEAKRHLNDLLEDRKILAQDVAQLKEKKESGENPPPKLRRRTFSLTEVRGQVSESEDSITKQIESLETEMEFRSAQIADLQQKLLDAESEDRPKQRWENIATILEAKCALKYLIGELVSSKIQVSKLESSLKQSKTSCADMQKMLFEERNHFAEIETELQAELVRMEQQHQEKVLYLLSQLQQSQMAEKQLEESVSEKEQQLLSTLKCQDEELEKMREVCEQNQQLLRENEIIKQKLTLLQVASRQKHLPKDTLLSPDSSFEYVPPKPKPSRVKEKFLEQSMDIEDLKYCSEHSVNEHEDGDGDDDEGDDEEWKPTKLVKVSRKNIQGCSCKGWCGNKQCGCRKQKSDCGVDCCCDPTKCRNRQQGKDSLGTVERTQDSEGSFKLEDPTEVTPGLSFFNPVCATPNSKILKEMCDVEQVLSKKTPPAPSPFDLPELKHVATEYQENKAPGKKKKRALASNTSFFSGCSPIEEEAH
inactive: [1] -0.042 | [2] 0.012 | [3] 0.035 | [4] 0.06 | [5] 0.005
